Test results from the supplement of paper PMC10849652.
Of roughly 7,900 targets only a part is listed; those with a hit were picked by preference. About 0.6% of all pairs of compound and target were hits.

Columns and labels:
Experiment in all cases: log2 fold change, soluble protein after heating vs DMSO (PISA); higher = thermal stabilisation; K562 cells, 10 uM, 30 min; active = over 0.2 and 3.5 SD of the protein, either way, in both replicates (recomputed)
bafetinib = compound: Cc1ccc(NC(=O)c2ccc(CN3CC[C@H](N(C)C)C3)c(C(F)(F)F)c2)cc1Nc1nccc(-c2cncnc2)n1 [bafetinib]
Summary of the method: (§1)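 For each measurement, 10 μM compound was applied for 30 min to K562 cells at 2×10^6 cells/mL. Aliquots were heated for 3 min across 48°C-58°C, pooled, and extracted in PBS with 0.5% NP-40 at 4°C; the supernatant after 21,000xg for 90 min was soluble protein. This was quantified by TMTpro 16plex LC-MS/MS with channel sums equalised, and thermal stability was reported relative to control samples from duplicates, on a log2 fold-change scale.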

[1] = compound: Cc1cccc(CC(=O)N2CCc3c2ccc(-c2cn(C)c4ncnc(N)c24)c3F)n1
Summary of the method: as §1

nilotinib = compound: Cc1cn(-c2cc(NC(=O)c3ccc(C)c(Nc4nccc(-c5cccnc5)n4)c3)cc(C(F)(F)F)c2)cn1 [nilotinib]
Summary of the method: as §1

[2] = compound: Cc1nc(Nc2n[nH]c3c2CN(C(=O)N[C@H](CN(C)C)c2ccccc2)C3(C)C)c2sccc2n1
Summary of the method: as §1

dasatinib = compound: Cc1nc(Nc2ncc(C(=O)Nc3c(C)cccc3Cl)s2)cc(N2CCN(CCO)CC2)n1 [dasatinib]
Summary of the method: as §1

[3] = compound: Cc1ncc(-c2ccnc(Nc3ccc(S(C)(=O)=O)cc3)n2)n1C(C)C
Summary of the method: as §1

[4] = compound: Cn1cc(-c2ccc3c(c2)CCN3C(=O)Cc2cccc(C(F)(F)F)c2)c2c(N)ncnc21
Summary of the method: as §1

[5] = compound: Cn1cc(-c2ccc3nnc(C(F)(F)c4ccc5ncccc5c4)n3n2)cn1
Summary of the method: as §1

tipifarnib = compound: Cn1cncc1[C@@](N)(c1ccc(Cl)cc1)c1ccc2c(c1)c(-c1cccc(Cl)c1)cc(=O)n2C [tipifarnib]
Summary of the method: as §1

mubritinib = compound: FC(F)(F)c1ccc(/C=C/c2nc(COc3ccc(CCCCn4ccnn4)cc3)co2)cc1 [mubritinib]
Summary of the method: as §1

[6] = compound: NC(=O)Nc1cc(-c2cccc(F)c2)sc1C(=O)N[C@H]1CCCNC1
Summary of the method: as §1

[7] = compound: NC(=O)c1cnc(N[C@@H]2CCCC[C@@H]2N)nc1Nc1cccc(-n2nccn2)c1
Summary of the method: as §1

[8] = compound: NC1(c2ccc(-c3nc4ccn5c(=O)[nH]nc5c4cc3-c3ccccc3)cc2)CCC1
Summary of the method: as §1

[9] = compound: NCC(=O)Nc1ccc(-n2nc(C(F)(F)F)cc2-c2ccc3c(ccc4ccccc43)c2)cc1
Summary of the method: as §1

entinostat = compound: Nc1ccccc1NC(=O)c1ccc(CNC(=O)OCc2cccnc2)cc1 [entinostat]
Summary of the method: as §1

vorinostat = compound: O=C(CCCCCCC(=O)Nc1ccccc1)NO [vorinostat]
Summary of the method: as §1

citarinostat = compound: O=C(CCCCCCNC(=O)c1cnc(N(c2ccccc2)c2ccccc2Cl)nc1)NO [citarinostat]
Summary of the method: as §1

silmitasertib = compound: O=C(O)c1ccc2c(c1)nc(Nc1cccc(Cl)c1)c1ccncc12 [silmitasertib]
Summary of the method: as §1

[10] = compound: O=C1NC(=O)C(c2cnc3ccccn23)=C1c1cn2c3c(cc(F)cc13)CN(C(=O)N1CCCCC1)CC2
Summary of the method: as §1

[11] = compound: c1cc(OCCN2CCCCC2)cc(-c2n[nH]c3ccc(-c4nnc[nH]4)cc23)c1
Summary of the method: as §1

Measured: log2 fold change

MND1 (UniProt Q9BWT6)
Chain of UniProt Q9BWT6 (Q9BWT6 whole entry, looked up): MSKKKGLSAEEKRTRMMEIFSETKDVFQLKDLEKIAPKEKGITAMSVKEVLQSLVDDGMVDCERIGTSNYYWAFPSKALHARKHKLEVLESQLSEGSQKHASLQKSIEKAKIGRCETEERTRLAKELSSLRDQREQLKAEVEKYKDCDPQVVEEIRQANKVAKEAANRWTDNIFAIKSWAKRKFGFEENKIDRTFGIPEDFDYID
inactive: bafetinib -0.168 | [1] 0.042 | nilotinib 0.032 | [2] 0.003 | dasatinib -0.037 | [3] -0.015 | [4] -0.056 | [5] -0.132 | tipifarnib 0.04 | mubritinib 0.043 | [6] -0.024 | [7] -0.012 | [8] -0.118 | [9] -0.119 | entinostat 0.041 | vorinostat -0.11 | citarinostat -0.033 | silmitasertib -0.014 | [10] -0.042 | [11] -0.146

MT-ATP6 (UniProt P00846)
inactive: bafetinib 0.162 | [1] 0.086 | nilotinib 0.006 | [2] 0.005 | dasatinib -0.101 | [3] -0.043 | [4] -0.024 | [5] 0.11 | tipifarnib 0.231 | mubritinib 0.028 | [6] -0.003 | [7] -0.007 | [8] 0.197 | [9] 0.081 | entinostat -0.018 | vorinostat -0.007 | citarinostat 0.097 | silmitasertib -0.005 | [10] 0.037 | [11] -0.04

MT-ND4 (UniProt P03905)
Chain of UniProt P03905 (P03905 whole entry, looked up): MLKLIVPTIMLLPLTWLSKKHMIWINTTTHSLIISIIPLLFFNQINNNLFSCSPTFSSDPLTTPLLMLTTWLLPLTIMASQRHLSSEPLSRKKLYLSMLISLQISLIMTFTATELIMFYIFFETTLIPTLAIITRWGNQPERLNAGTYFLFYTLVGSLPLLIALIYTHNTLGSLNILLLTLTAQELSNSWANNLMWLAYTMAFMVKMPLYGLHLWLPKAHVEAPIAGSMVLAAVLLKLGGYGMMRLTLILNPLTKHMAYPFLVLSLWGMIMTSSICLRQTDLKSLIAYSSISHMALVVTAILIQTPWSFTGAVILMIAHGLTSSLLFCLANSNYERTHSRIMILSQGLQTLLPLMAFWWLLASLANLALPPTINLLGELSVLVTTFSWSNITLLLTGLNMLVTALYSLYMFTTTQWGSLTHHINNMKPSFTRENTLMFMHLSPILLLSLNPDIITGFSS
inactive: bafetinib -0.016 | [1] -0.118 | nilotinib 0.006 | [2] -0.033 | dasatinib -0.009 | [3] -0.003 | [4] -0.004 | [5] -0.045 | tipifarnib 0.173 | mubritinib 0.05 | [6] 0.052 | [7] 0.038 | [8] -0.046 | [9] -0.074 | entinostat 0.099 | vorinostat 0.261 | citarinostat 0.198 | silmitasertib -0.011 | [10] 0.088 | [11] -0.057

MRPS18B (UniProt Q9Y676)
inactive: bafetinib 0.125 | [1] 0.055 | nilotinib -0.154 | [2] 0.098 | dasatinib -0.024 | [3] -0.342 | [4] 0.005 | [5] 0.081 | tipifarnib -0.059 | mubritinib 0.172 | [6] 0.133 | [7] 0 | [8] 0.021 | [9] 0.105 | entinostat -0.047 | vorinostat 0.08 | citarinostat -0.03 | silmitasertib -0.061 | [10] -0.03 | [11] -0.026

NUP85 (UniProt Q9BW27)
Chain of UniProt Q9BW27 (Q9BW27 whole entry, looked up): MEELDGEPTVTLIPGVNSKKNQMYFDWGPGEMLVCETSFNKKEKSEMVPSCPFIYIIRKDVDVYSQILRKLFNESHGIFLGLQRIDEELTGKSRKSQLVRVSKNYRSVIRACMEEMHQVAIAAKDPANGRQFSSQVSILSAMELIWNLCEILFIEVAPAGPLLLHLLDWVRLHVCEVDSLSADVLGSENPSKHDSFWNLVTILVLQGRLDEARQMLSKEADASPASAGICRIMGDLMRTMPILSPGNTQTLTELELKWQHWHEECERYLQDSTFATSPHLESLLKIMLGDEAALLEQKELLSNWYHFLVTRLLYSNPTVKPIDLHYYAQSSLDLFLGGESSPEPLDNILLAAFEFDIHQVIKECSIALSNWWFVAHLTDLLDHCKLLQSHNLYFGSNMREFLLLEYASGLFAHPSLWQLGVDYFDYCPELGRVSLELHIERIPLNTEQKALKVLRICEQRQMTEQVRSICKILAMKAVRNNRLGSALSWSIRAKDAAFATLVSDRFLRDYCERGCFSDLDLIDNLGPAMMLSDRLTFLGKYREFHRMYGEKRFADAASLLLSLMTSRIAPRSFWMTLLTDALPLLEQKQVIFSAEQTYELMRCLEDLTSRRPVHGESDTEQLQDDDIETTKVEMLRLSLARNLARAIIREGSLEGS
inactive: bafetinib -0.088 | [1] 0.02 | nilotinib -0.027 | [2] -0.115 | dasatinib -0.068 | [3] -0.013 | [4] -0.009 | [5] -0.002 | tipifarnib -0.031 | mubritinib 0.026 | [6] 0.01 | [7] -0.014 | [8] -0.092 | [9] -0.035 | entinostat -0.011 | vorinostat 0.021 | citarinostat 0.031 | silmitasertib 0.047 | [10] -0.041 | [11] -0.041

NDUFS7 (UniProt O75251)
Chain of UniProt O75251 (O75251 whole entry, looked up): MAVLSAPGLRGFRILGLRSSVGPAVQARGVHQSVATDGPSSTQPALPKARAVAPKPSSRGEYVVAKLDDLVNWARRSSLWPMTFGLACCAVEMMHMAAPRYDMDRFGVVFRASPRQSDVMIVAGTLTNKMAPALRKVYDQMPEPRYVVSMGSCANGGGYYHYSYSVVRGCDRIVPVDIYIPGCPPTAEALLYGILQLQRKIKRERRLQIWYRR
inactive: bafetinib -0.047 | [1] 0.06 | nilotinib -0.03 | [2] 0.021 | dasatinib 0.01 | [3] -0.007 | [4] 0.034 | [5] 0.036 | tipifarnib -0.035 | mubritinib 0.095 | [6] -0.025 | [7] -0.079 | [8] -0.113 | [9] -0.057 | entinostat -0.011 | vorinostat 0.103 | citarinostat 0.013 | silmitasertib -0.003 | [10] -0.066 | [11] -0.027

NOP56 (UniProt O00567)
Chain of UniProt O00567 (O00567 whole entry, looked up): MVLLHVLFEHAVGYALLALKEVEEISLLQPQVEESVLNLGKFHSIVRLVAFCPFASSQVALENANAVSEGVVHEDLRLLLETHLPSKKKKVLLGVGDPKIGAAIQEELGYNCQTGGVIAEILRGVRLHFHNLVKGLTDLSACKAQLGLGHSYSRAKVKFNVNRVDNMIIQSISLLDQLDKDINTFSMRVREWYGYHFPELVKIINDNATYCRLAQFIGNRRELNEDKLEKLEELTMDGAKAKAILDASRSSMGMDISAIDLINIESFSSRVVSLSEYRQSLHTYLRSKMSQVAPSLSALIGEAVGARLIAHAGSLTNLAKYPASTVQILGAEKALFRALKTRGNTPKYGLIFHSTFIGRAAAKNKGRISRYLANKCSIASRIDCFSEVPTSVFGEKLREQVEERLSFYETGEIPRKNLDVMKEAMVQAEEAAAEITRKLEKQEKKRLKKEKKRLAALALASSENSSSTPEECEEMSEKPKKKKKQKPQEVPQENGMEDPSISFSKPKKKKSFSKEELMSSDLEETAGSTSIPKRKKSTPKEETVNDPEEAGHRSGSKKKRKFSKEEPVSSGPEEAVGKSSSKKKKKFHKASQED
inactive: bafetinib 0.225 | [1] -0.099 | nilotinib 0.098 | [2] -0.018 | dasatinib 0.204 | [3] -0.026 | [4] -0.371 | [5] -0.18 | tipifarnib 0.201 | mubritinib -0.164 | [6] 0.162 | [7] 0.14 | [8] 0.197 | [9] 0.103 | entinostat -0.084 | vorinostat 0.014 | citarinostat -0.058 | silmitasertib 0.096 | [10] 0.09 | [11] -0.156

MRPS15 (UniProt P82914)
inactive: bafetinib 0.126 | [1] 0.159 | nilotinib -0.33 | [2] 0.056 | dasatinib -0.046 | [3] 0.07 | [4] 0.05 | [5] 0.032 | tipifarnib -0.105 | mubritinib 0.172 | [6] 0.039 | [7] 0.06 | [8] -0.057 | [9] 0.119 | entinostat 0.072 | vorinostat 0.077 | citarinostat 0.028 | silmitasertib -0.114 | [10] 0.085 | [11] -0.031

MRPS6 (UniProt P82932)
inactive: bafetinib 0.062 | [1] 0.159 | nilotinib -0.146 | [2] 0.062 | dasatinib -0.02 | [3] -0.009 | [4] 0.007 | [5] 0.148 | tipifarnib -0.106 | mubritinib 0.112 | [6] 0.023 | [7] 0.009 | [8] -0.133 | [9] 0.003 | entinostat 0.03 | vorinostat 0.108 | citarinostat 0.079 | silmitasertib -0.036 | [10] -0.042 | [11] -0.031

MRPL50 (UniProt Q8N5N7)
inactive: bafetinib -0.079 | [1] -0.035 | nilotinib 0.008 | [2] 0.114 | dasatinib 0.183 | [3] -0.064 | [4] 0.022 | [5] 0.117 | tipifarnib -0.163 | mubritinib -0.039 | [6] 0.024 | [7] 0.154 | [8] 0.035 | [9] 0.074 | entinostat 0.059 | vorinostat -0.102 | citarinostat 0.051 | silmitasertib 0.006 | [10] -0.078 | [11] -0.078

NA, A0A0B4J2A0
inactive: bafetinib -0.066 | [1] 0.024 | nilotinib 0.035 | [2] -0.024 | dasatinib -0.111 | [3] 0.006 | [4] 0.025 | [5] -0.015 | tipifarnib 0.007 | mubritinib -0.011 | [6] -0.025 | [7] 0.029 | [8] -0.061 | [9] 0.031 | entinostat 0.029 | vorinostat 0.05 | citarinostat 0.029 | silmitasertib 0.017 | [10] -0.059 | [11] -0.012

MRPS35 (UniProt P82673)
inactive: bafetinib 0.038 | [1] 0.115 | nilotinib -0.134 | [2] 0.088 | dasatinib -0.004 | [3] -0.071 | [4] -0.039 | [5] 0.017 | tipifarnib 0.024 | mubritinib 0.091 | [6] 0.035 | [7] -0.07 | [8] -0.082 | [9] 0.012 | entinostat -0.027 | vorinostat 0.088 | citarinostat -0.011 | silmitasertib -0.119 | [10] -0.033 | [11] -0.03

OXSR1 (UniProt O95747)
Chain of UniProt O95747 (O95747 whole entry, looked up): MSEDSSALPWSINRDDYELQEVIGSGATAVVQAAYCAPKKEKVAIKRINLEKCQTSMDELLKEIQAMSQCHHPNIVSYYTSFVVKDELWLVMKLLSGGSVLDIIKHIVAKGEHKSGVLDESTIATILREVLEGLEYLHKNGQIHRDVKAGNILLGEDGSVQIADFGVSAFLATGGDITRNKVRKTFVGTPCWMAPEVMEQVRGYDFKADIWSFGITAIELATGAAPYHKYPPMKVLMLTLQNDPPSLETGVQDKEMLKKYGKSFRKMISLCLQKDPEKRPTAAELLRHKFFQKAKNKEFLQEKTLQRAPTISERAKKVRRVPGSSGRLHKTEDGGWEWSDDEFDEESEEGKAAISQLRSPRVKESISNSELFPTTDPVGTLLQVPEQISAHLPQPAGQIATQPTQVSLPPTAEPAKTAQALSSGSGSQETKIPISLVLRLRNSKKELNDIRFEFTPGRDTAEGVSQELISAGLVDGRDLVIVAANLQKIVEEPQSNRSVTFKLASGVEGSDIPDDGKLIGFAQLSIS
inactive: bafetinib -0.014 | [1] -0.012 | nilotinib -0.083 | [2] -0.029 | dasatinib -0.179 | [3] 0.031 | [4] 0.038 | [5] 0.005 | tipifarnib -0.117 | mubritinib -0.05 | [6] -0.014 | [7] -0.048 | [8] -0.151 | [9] -0.064 | entinostat 0.031 | vorinostat 0.042 | citarinostat 0.045 | silmitasertib -0.071 | [10] -0.007 | [11] 0.018

MORC3 (UniProt Q14149)
Chain of UniProt Q14149 (Q14149 whole entry, looked up): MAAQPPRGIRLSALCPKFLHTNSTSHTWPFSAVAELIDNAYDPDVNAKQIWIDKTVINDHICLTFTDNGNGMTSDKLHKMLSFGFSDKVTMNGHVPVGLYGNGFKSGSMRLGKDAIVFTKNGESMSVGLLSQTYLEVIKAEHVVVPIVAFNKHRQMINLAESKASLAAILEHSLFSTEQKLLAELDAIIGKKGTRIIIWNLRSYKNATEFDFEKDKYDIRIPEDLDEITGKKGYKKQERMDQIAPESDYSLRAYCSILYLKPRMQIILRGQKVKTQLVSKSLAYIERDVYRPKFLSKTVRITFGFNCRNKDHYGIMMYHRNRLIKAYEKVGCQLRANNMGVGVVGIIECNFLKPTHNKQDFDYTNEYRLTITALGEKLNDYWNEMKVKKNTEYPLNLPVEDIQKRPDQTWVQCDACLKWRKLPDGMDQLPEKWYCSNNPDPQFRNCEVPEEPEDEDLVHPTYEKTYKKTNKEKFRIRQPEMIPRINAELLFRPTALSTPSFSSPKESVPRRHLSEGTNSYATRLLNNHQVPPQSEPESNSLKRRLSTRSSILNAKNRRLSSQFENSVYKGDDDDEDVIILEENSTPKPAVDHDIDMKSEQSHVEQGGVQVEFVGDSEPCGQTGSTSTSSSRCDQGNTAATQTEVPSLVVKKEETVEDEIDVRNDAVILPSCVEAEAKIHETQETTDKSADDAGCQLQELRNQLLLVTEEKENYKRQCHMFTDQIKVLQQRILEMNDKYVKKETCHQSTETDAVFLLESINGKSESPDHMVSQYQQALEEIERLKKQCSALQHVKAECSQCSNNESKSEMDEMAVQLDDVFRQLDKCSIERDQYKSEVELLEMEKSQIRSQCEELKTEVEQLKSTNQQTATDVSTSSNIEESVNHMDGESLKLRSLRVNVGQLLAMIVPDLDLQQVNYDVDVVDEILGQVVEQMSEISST
inactive: bafetinib -0.014 | [1] 0.009 | nilotinib -0.173 | [2] 0.09 | dasatinib -0.154 | [3] 0.105 | [4] 0.011 | [5] -0.026 | tipifarnib 0.006 | mubritinib -0.212 | [6] 0.024 | [7] -0.047 | [8] -0.241 | [9] -0.22 | entinostat -0.021 | vorinostat -0.159 | citarinostat -0.118 | silmitasertib 0.201 | [10] -0.066 | [11] 0.089

NFATC3 (UniProt Q12968)
Chain of UniProt Q12968 (Q12968 whole entry, looked up): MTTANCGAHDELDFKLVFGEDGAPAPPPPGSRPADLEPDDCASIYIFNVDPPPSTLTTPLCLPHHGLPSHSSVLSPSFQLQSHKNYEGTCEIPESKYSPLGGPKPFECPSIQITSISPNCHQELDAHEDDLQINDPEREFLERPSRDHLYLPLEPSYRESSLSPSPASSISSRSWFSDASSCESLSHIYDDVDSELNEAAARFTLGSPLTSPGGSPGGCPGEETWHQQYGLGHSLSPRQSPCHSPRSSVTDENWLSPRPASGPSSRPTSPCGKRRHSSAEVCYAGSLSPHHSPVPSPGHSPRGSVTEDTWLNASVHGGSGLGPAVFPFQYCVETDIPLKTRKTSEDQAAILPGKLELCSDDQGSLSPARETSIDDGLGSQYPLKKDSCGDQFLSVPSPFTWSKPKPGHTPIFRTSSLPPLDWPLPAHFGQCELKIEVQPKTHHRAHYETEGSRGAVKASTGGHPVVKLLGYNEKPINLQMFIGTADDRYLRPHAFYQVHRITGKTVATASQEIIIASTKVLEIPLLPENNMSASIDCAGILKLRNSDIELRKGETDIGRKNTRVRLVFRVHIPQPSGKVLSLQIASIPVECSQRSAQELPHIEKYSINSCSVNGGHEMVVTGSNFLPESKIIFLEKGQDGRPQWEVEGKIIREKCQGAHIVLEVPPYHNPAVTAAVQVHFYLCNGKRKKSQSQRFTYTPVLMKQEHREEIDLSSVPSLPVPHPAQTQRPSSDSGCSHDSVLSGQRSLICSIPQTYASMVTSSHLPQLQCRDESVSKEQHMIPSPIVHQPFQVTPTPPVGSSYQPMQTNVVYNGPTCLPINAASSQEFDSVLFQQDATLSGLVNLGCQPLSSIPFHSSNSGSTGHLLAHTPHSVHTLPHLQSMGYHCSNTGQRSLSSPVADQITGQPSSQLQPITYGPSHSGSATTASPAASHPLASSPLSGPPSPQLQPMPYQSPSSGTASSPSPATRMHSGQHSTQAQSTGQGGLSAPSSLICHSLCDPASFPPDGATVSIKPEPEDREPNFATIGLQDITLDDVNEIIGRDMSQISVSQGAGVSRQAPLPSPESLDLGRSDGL
inactive: bafetinib 0.041 | [1] -0.064 | nilotinib -0.121 | [2] -0.316 | dasatinib -0.042 | [3] -0.3 | [4] -0.073 | [5] 0.191 | tipifarnib 0.01 | mubritinib -0.01 | [6] -0.15 | [7] -0.137 | [8] 0.034 | [9] 0.007 | entinostat 0.107 | vorinostat 0.045 | citarinostat -0.101 | silmitasertib 0.118 | [10] -0.267 | [11] -0.225

NIPSNAP2 (UniProt O75323)
Chain of UniProt O75323 (O75323 whole entry, looked up): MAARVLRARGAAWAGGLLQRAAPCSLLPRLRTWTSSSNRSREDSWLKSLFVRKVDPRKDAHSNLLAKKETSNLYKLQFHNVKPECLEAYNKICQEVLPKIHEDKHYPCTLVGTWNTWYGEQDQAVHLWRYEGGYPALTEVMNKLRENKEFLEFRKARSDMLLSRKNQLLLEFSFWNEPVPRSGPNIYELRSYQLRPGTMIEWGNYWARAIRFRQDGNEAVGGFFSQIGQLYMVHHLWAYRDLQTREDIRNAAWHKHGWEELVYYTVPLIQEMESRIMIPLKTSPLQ
inactive: bafetinib 0.02 | [1] -0.012 | nilotinib 0.082 | [2] -0.003 | dasatinib 0.05 | [3] -0.033 | [4] 0.185 | [5] 0.025 | tipifarnib -0.058 | mubritinib 0.041 | [6] -0.084 | [7] -0.047 | [8] -0.004 | [9] -0.033 | entinostat 0.027 | vorinostat -0.016 | citarinostat -0.021 | silmitasertib -0.039 | [10] -0.179 | [11] 0.023
